# PubChem BioAssay (NCATS)
# Records with an inconclusive call do not appear. The source made the active and inactive calls. Calls come from the whole dose curve; as a rule, active = well fitted inhibition curve with a large enough effect; inconclusive = small, poorly fitted or top-dose-only effect; inactive = no such curve, though single readings can be large or run the other way.
# Test: BET inhibitor-based combinations targeting novel dependencies in MECOM-rearranged (r) AML: HNT-34 cell line (AID 2202234); note: nearly all actives have a fitted effect of over 35% in size;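 for viability (% of control): plate controls were vehicle wells for no effect and cell-free wells for full effect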
# Conditions: HNT-34 AML viability, CellTiter-Glo luminescence, 48 h; series mostly up to 46 µM; viability (% of control): at the top concentration
# Procedure, shortened: (§1)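 Luminescent ATP readout (CellTiter-Glo, 15 min at room temperature) after 48 hr drug exposure gave viability. Dose-response curves, normalized to DMSO and empty-well controls, were summarized as area under the curve and its mean-centred Z-score.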
# Potency is the fitted concentration of half-maximal effect.
Compound,Potency,viability (% of control)
C[C@H](NC(=O)/C(C#N)=C/c1cccc(Br)n1)c1ccccc1,4170 nM (active),–
O=C1CC(c2c[nH]c3ccc(F)cc23)C(=O)N1 (stereo not given),–,90.2% (inactive)
COc1cc(-c2cn(C)c(=O)c3cnccc23)cc(OC)c1CN(C)C,–,97.4% (inactive)
CC(=O)c1ccc2c(c1)c1cc(C(C)=O)ccc1n2CCNC(C)C,1320 nM (active),–
COc1cc2c(NC3CCN(C)CC3)nc(N3CCCN(C)CC3)nc2cc1OCCCN(C)C,–,103% (inactive)

# Test: BET inhibitor-based combinations targeting novel dependencies in MECOM-rearranged (r) AML: UCSD-AML1 cell line (AID 2202235); note: nearly all actives have a fitted effect of over 40% in size;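 for viability (% of control): plate controls were DMSO vehicle wells for no effect and blank wells for full effect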
# Conditions: UCSD-AML1 AML cells viability, CellTiter-Glo, 48 h; series mostly up to 46 µM; viability (% of control): at the top concentration
# Procedure, shortened: as §1
Compound,Potency,viability (% of control)
CC(=O)O/N=C1\C(=O)N(Cc2cc(Cl)ccc2Cl)c2ccc(Cl)cc21,8330 nM (active),–
NC(=O)c1cc(F)cc2c1C(=O)N(C1CCN(C3CCC(F)(F)CC3)CC1)C2,–,108% (inactive)
CN1N=C(N)c2cn([C@@H]3O[C@H](COP(=O)(O)O)[C@@H](O)[C@@H]3O)c3ncnc1c23,1180 nM (active),–
C=CC(=O)Nc1cccc(Oc2nc(Nc3ccc(N4CCN(C)CC4)c(F)c3)nc3[nH]ccc23)c1,4680 nM (active),–
O=C(/C=C/c1ccc(CN(CCO)CCc2c[nH]c3ccccc23)cc1)NO,132 nM (active),–
O=C(/C=C/c1cccnc1)NCCCCC1CCN(C(=O)c2ccccc2)CC1,8.3 nM (active),–
Cc1[nH]nc2ncc(C(=O)N3CCC[C@H]3c3ccc(Cl)cc3)cc12,–,118% (inactive)
COc1ccnc(CS(=O)c2nc3ccc(OC(F)F)cc3[nH]2)c1OC (stereo not given),–,102% (inactive)
N[C@@H]1CN(c2c(F)cc3c(=O)c(C(=O)O)cn([C@@H]4C[C@@H]4F)c3c2Cl)CC12CC2,–,104% (inactive)
CN1C(=O)[C@@H](NC(=O)c2cc(Cc3ccccc3)on2)COc2ccccc21,–,93.4% (inactive)
CC(=O)CC(c1ccccc1)c1c(O)c2ccccc2oc1=O (stereo not given),–,103% (inactive)
CC(C)n1c(=O)cc(N[C@@H](C)c2ccccc2)[nH]c1=O,–,120% (inactive)
OCCn1cc(-c2ccc3c(c2)CC/C3=N\O)c(-c2ccncc2)n1,–,116% (inactive)
Cc1cc(C)c2c(c1)[C@@H](N(Cc1cc(C(F)(F)F)cc(C(F)(F)F)c1)c1nnn(C)n1)CCCN2CC1CCC(C(=O)O)CC1 (stereo not given in full),–,91.8% (inactive)
Clc1ccc(CCC(Cn2ccnc2)Sc2c(Cl)cccc2Cl)cc1 (stereo not given),–,103% (inactive)
Cc1ccc(C2=Nc3ccc(Cl)cc3OC2)cc1,–,101% (inactive)
CNS(=O)(=O)Nc1nccc(Cc2c(C)c3ccc(Oc4ncccn4)cc3oc2=O)c1F,525 nM (active),–
C#CCN(C)CC1=Cc2ccccc2Oc2ccccc21,–,115% (inactive)
c1ccc(-c2nn3c(c2-c2ccnc4cc(OCCN5CCOCC5)ccc24)CCC3)nc1,20900 nM (active),–
CN1CCN(CCCNc2ncc(Cl)c(-c3cc4c(C(=O)NC5CC5)cccc4s3)n2)CC1,–,110% (inactive)
O=C1CC(c2c[nH]c3ccc(F)cc23)C(=O)N1 (stereo not given),–,108% (inactive)
CNC(=O)[C@H](Cc1c[nH]c2ccccc12)NC(=O)[C@@H](CC(=O)NO)CC(C)C,–,104% (inactive)
COc1cc(-c2cn(C)c(=O)c3cnccc23)cc(OC)c1CN(C)C,–,115% (inactive)
COc1cc([C@@H](CC(=O)O)c2ccc(C)c(CN3C[C@@H](C)Oc4ccccc4S3(=O)=O)c2)cc2nnn(C)c12,–,90.6% (inactive)
CC(=O)c1ccc2c(c1)c1cc(C(C)=O)ccc1n2CCNC(C)C,833 nM (active),–
